High-throughput results: PubChem BioAssay, several laboratories
Rows were chosen to be rich in hits. Some 12% of all compounds tested hit in one or more screens of this group.
Arbovirus inh: antivirals against arbovirus infection, primary screen, cell-based, full library, 10K replicate subset | arbovirus infection cell-based antiviral screen | inhibition, % at 10 µM | hit rate 0.37% among 200,000 | AID 1251, 2008; in the data active means inhibition above about 30%
CHOP inhibitor: inhibitors of CHOP promoter induction, primary screen, cell-based, unfolded protein response, luciferase reporter; CHO-K1 CHOP-promoter luciferase, tunicamycin-induced, 15-18 h; inhibition, % at 10 µM; AID 2732, 2010; hit rate 3.8% among 220,000;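 active means compounds that reduced the stress-induced luciferase reporter signal by more than about 70% of percent inhibition, limit read from the data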;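 further: 0% = tunicamycin plus vehicle and 100% = wells without tunicamycin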
Lmaj promast: Leishmania major promastigote growth inhibition, primary screen | Leishmania major promastigotes, resazurin fluorescence viability | inhibition, % at 10 µM | hit rate 9% among 200,000 | AID 1063, 2008; in the data active means inhibition above about 50%;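 further: promastigotes grown with compound for 44 hours at 28 °C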
WT yeast gro inh: growth inhibition of WT strain, primary screen, mitochondrial fusion inhibitor project, WT and mutant strains, chemical genetic. mitochondrial fusion phenotypic screen. inhibition, % at 10 µM. hit rate 2.1% among 190,000; in the data active means inhibition above about 58%; tested in S. cerevisiae
Numbers without * were called inactive.

Results for CC(=O)c1cc2c(cc1N/C(=N/S(=O)(=O)c1ccc(C)cc1)c1ccccc1)OCO2 ?
Arbovirus inh: -4; CHOP inhibitor: 9; Lmaj promast: 59*; WT yeast gro inh: 47

How did COc1ccc(NC(=S)Nc2cc(-c3ccccc3)[nH]n2)cc1Cl do in these assays?
Arbovirus inh: 15; CHOP inhibitor: 78*; Lmaj promast: -4; WT yeast gro inh: 66*

What do the screens show for `CC(=O)NC1(C(F)(F)F)C(=O)Nc2c1c(=O)[nH]c(=O)n2Cc1ccco1` (centres undefined)?
Arbovirus inh: 7; CHOP inhibitor: 1; Lmaj promast: -2; WT yeast gro inh: -11

How did O=C(Nc1cc(F)cc(F)c1)c1sc(Cl)nc1-c1ccccc1 do in these assays?
Arbovirus inh: 2; CHOP inhibitor: 75*; Lmaj promast: -4; WT yeast gro inh: 6

What do the screens show for `COC(=O)c1nnn(CC(=O)Nc2cccc(Cl)c2C)c1C(=O)OC`?
Arbovirus inh: 3; CHOP inhibitor: 51; Lmaj promast: -4; WT yeast gro inh: 1

Results for CC(C)c1ccc(NC(=S)N2CCN(Cc3ccccc3)CC2)cc1 ?
Arbovirus inh: 1; CHOP inhibitor: 8; Lmaj promast: 86*; WT yeast gro inh: 40

How did CCOC(=O)c1sc2nc(-c3cccnc3)ccc2c1N do in these assays?
Arbovirus inh: -18; CHOP inhibitor: -18; Lmaj promast: 10; WT yeast gro inh: 6

Results for CCSc1nc(-c2cccnc2)ccc1C#N ?
Arbovirus inh: 8; CHOP inhibitor: 29; Lmaj promast: 77*; WT yeast gro inh: -2

Results for N#Cc1c(C(F)(F)F)cc(=O)[nH]c1SCC(=O)O ?
Arbovirus inh: 9; CHOP inhibitor: -4; Lmaj promast: -7; WT yeast gro inh: -8

What do the screens show for `NC(=O)c1ccccc1N/C=C/C(=O)c1ccc(Cl)cc1Cl`?
Arbovirus inh: -9; CHOP inhibitor: 15; Lmaj promast: 86*; WT yeast gro inh: 0

Results for CCc1ccccc1OCC(=O)Nc1nc(-c2cccnc2)cs1 ?
Arbovirus inh: -26; CHOP inhibitor: -25; Lmaj promast: 81*; WT yeast gro inh: 57

What do the screens show for `CC(C)CN(CC(C)C)C(=O)Nc1cccc([N+](=O)[O-])c1`?
Arbovirus inh: -3; CHOP inhibitor: 6; Lmaj promast: 5; WT yeast gro inh: -11

What do the screens show for `COc1ccc(C(=O)N=S2CCN(C(=O)c3ccc(Cl)cc3)CC2)cc1`?
CHOP inhibitor: 5

How did O=C1CC(c2ccccc2F)c2cc3c(cc2N1)CCC3 (centres undefined) do in these assays?
Arbovirus inh: -20; CHOP inhibitor: 62; Lmaj promast: 97*; WT yeast gro inh: 10

How did COc1ccc(-n2cc(CNCc3cnc4ccccn34)c(-c3cccc(F)c3)n2)cc1 do in these assays?
Arbovirus inh: -13; CHOP inhibitor: 22; Lmaj promast: 42; WT yeast gro inh: 27

How did O=C(CSc1nnnn1C1CCCCC1)Nc1ccccc1N1CCOCC1 do in these assays?
Arbovirus inh: 8; CHOP inhibitor: 29; Lmaj promast: 60*; WT yeast gro inh: -3

What do the screens show for `O=C(CNCc1cccs1)Nc1ccc(N2CCCCCC2)cc1`?
Arbovirus inh: -11; CHOP inhibitor: 38; Lmaj promast: 51*; WT yeast gro inh: 13

How did COc1cccc(-c2c3c([nH]c(=O)c2C#N)CCc2cc(OC)ccc2-3)c1 do in these assays?
CHOP inhibitor: -4

How did Cc1cc(N2C(=O)NC(=O)CC2C)c(C)cc1C(C)C (centres undefined) do in these assays?
Arbovirus inh: 6; CHOP inhibitor: 4; Lmaj promast: 14; WT yeast gro inh: -13

What do the screens show for `C=CCc1cc(Cl)ccc1OC(=O)Nc1cccc(Cl)c1`?
CHOP inhibitor: -11

Results for CC(Nc1cccnc1)=C(C#N)C#N ?
Arbovirus inh: 2; CHOP inhibitor: 3; Lmaj promast: -1; WT yeast gro inh: -6

Results for COc1ccc(C(=O)Nc2nc3c(s2)CCCC3)cc1S(=O)(=O)N1CCCc2ccccc21 ?
Arbovirus inh: -24; CHOP inhibitor: 52; Lmaj promast: 97*; WT yeast gro inh: 27

Results for CC1=NN(c2ccc([N+](=O)[O-])cc2)C(=O)/C1=C\N(C)C ?
Arbovirus inh: 0; CHOP inhibitor: 24; Lmaj promast: -6; WT yeast gro inh: 65*

How did Cc1ccc(C(=O)NCC(=O)OCC(=O)Nc2cc(C)c(C)cc2[N+](=O)[O-])cc1 do in these assays?
Arbovirus inh: -1; CHOP inhibitor: 10; Lmaj promast: 41; WT yeast gro inh: -8

How did O=C(Nc1ccccc1-c1ccccc1)C12CC3CC(CC(C3)C1)C2 do in these assays?
Arbovirus inh: -7; CHOP inhibitor: -32; Lmaj promast: 89*; WT yeast gro inh: 9

Results for CCN1CCN(C(=S)Nc2ccc(Cl)c(Cl)c2)CC1 ?
Arbovirus inh: 3; CHOP inhibitor: 26; Lmaj promast: 84*; WT yeast gro inh: -3

How did CCN(CC)S(=O)(=O)c1ccc(N/N=C/c2cc(OC)ccc2O)nc1 do in these assays?
Arbovirus inh: -33; CHOP inhibitor: 63; Lmaj promast: 92*; WT yeast gro inh: 9

What do the screens show for `O=C(Nc1ncccn1)c1ccc(C(F)(F)F)cc1`?
Arbovirus inh: -3; CHOP inhibitor: 21; Lmaj promast: -5; WT yeast gro inh: 6

Results for CCc1ccc(S(=O)(=O)NCc2csc(-c3ccccc3)n2)s1 ?
Arbovirus inh: -2; CHOP inhibitor: 73*; Lmaj promast: 0; WT yeast gro inh: 23

What do the screens show for `Cn1cccc1C(=O)C(=O)Nc1ccc(F)c(F)c1`?
Arbovirus inh: 5; CHOP inhibitor: -14; Lmaj promast: -3; WT yeast gro inh: 8

Results for CCN(CC)c1ccc(NC(=O)c2ccc(=O)[nH]c2)cc1S(=O)(=O)Nc1ccccc1OC ?
Arbovirus inh: -7; CHOP inhibitor: -2; Lmaj promast: 1; WT yeast gro inh: 24

Results for CNc1nc2cc([N+](=O)[O-])c([N+](=O)[O-])cc2nc1NC ?
Arbovirus inh: -9; CHOP inhibitor: 75*; Lmaj promast: 3; WT yeast gro inh: 4

What do the screens show for `CCOc1ccccc1N1CCN(C(=O)Nc2ccc(F)c(Cl)c2)CC1`?
Arbovirus inh: 4; CHOP inhibitor: 43; Lmaj promast: 47; WT yeast gro inh: 52

Results for CCOC(=O)/C=C/C(=O)Nc1ccccc1-c1ccccc1NC(=O)/C=C/C(=O)OCC ?
Arbovirus inh: -21; CHOP inhibitor: 80*; Lmaj promast: 41; WT yeast gro inh: -31

How did COC(=O)c1c(-c2ccccc2)csc1NC(=O)c1ccco1 do in these assays?
Arbovirus inh: -3; CHOP inhibitor: 46; Lmaj promast: 1; WT yeast gro inh: -6

How did CCOc1ccc(NS(=O)(=O)c2ccc(NC(=S)NC(=O)CC(C)C)cc2)cc1 do in these assays?
Arbovirus inh: -32; CHOP inhibitor: 92*; Lmaj promast: 98*; WT yeast gro inh: 79*

What do the screens show for `O=C(CSc1nnc(Cc2csc(Nc3cccc(Cl)c3)n2)o1)N1CCc2ccccc21`?
Arbovirus inh: 10; CHOP inhibitor: 89*; Lmaj promast: -2; WT yeast gro inh: 39

How did COC(=O)c1cc2c(ccn2-c2ccc(F)cc2)n1Cc1ccc(OC(C)=O)cc1 do in these assays?
Arbovirus inh: 8; CHOP inhibitor: 28; Lmaj promast: 93*; WT yeast gro inh: -12

Results for CC1CN(c2snnc2C=C2C(=O)OC(C)(C)OC2=O)CC(C)O1 (centres undefined) ?
Arbovirus inh: 24; CHOP inhibitor: 21; Lmaj promast: -5; WT yeast gro inh: 12
